About 79,000 compounds went through this panel and 15% of them were active in at least one assay; those are over-represented in the sample as a whole. Activity calls are given as the source filed them. Cut-off read from the data, not from the text of the source: active = growth inhibition above about 70%; inactive = the rest.
Experiments:
[1] = NCI Yeast Anticancer Drug Screen. Data for the rad52 strain (AID 147);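 note: 0% = growth of vehicle-treated control cultures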; settings: S. cerevisiae rad52 mutant growth inhibition, hits give high values
Procedure, shortened: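 Genetically altered yeast (DNA damage repair defect) treated with compound; inhibition calculated relative to vehicle.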

[2] = NCI Yeast Anticancer Drug Screen. Data for the wt1 strain (AID 149);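 note: 0% = growth of vehicle-treated wt1 cultures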; settings: S. cerevisiae wt1 strain (SPY 50644) growth inhibition, hits give high values
Procedure, shortened: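 Measured: growth of wt1 yeast under compound versus vehicle treatment, reported as inhibition.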

[3] = NCI Yeast Anticancer Drug Screen. Data for the rad50EPP+ strain (AID 151);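 note: 0% = growth of vehicle-treated control cultures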; settings: S. cerevisiae rad50 mutant strain, hits give high values
Procedure, shortened: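 Strain rad50EPP+; compound exposure; % growth inhibition vs vehicle.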

[4] = NCI Yeast Anticancer Drug Screen. Data for the mgt1 strain (AID 153); settings: S. cerevisiae mgt1 mutant growth inhibition, hits give high values
Procedure, shortened: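 Read-out: yeast growth inhibition vs vehicle control. Strain mgt1, drawn from a panel altered in DNA damage repair or cell cycle control.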

[5] = NCI Yeast Anticancer Drug Screen. Data for the rad50 strain (AID 155);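 note: 0% = growth of vehicle-only cultures of the same strain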; settings: S. cerevisiae rad50 strain growth inhibition, hits give high values
Procedure, shortened: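 Growth of the mutant yeast was measured after compound exposure and referenced to vehicle-treated cultures.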

[6] = NCI Yeast Anticancer Drug Screen. Data for the mec2-1 strain (AID 157); settings: S. cerevisiae mec2-1 strain, hits give high values
Procedure, shortened: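 Cells of the genetically defined mec2-1 yeast strain are incubated with test compound. Inhibition of growth is calculated against vehicle-treated controls.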

[7] = NCI Yeast Anticancer Drug Screen. Data for the rad14 strain (AID 159);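 note: 0% = growth of vehicle-treated control cultures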; settings: S. cerevisiae rad14 strain growth inhibition, hits give high values
Procedure, shortened: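 Here, inhibition of yeast growth was measured after compound exposure, using a strain with a genetic defect in DNA damage repair and vehicle-treated cultures as the reference.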

[8] = NCI Yeast Anticancer Drug Screen. Data for the sgs1 mgt1 strain (AID 161);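 note: 0% = growth of cultures given vehicle only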; settings: S. cerevisiae sgs1 mgt1 strain, hits give high values
Procedure, shortened: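 Read-out: growth inhibition vs vehicle controls. Cells: mutant yeast strain deficient in DNA damage repair.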

[9] = NCI Yeast Anticancer Drug Screen. Data for the CLN2oe strain (AID 163);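 note: 0% = growth of vehicle-only control cultures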; settings: S. cerevisiae CLN2oe strain, hits give high values
Procedure, shortened: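 Strain altered in cell-cycle control, incubated with compound; growth compared to solvent-treated controls.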

[10] = NCI Yeast Anticancer Drug Screen. Data for the cln2 rad14 strain (AID 165);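 note: 0% = growth equal to vehicle treated cultures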; settings: S. cerevisiae cln2 rad14 strain, hits give high values
Procedure, shortened: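 The screen exposed genetically defined yeast (cln2 rad14) to test compounds and scored growth inhibition relative to vehicle-treated controls.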

[11] = NCI Yeast Anticancer Drug Screen. Data for the bub3 strain (AID 167); settings: S. cerevisiae bub3 mutant strain, hits give high values
Procedure, shortened: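 Whole-cell yeast assay. The mutant strain was incubated with compounds, and growth inhibition was determined by comparison with vehicle-treated cells.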

[12] = NCI Yeast Anticancer Drug Screen. Data for the wt2 strain (AID 169);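 note: 0% = growth of vehicle-treated yeast cultures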; settings: S. cerevisiae wt2 strain growth inhibition, hits give high values
Procedure, shortened: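 Steps: yeast strain treated with compound; growth recorded; inhibition calculated relative to cultures given vehicle alone.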

[13] = NCI Yeast Anticancer Drug Screen. Data for the mlh1 strain (AID 171);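 note: 0% = growth of vehicle-treated control cultures of the same strain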; settings: S. cerevisiae mlh1 strain growth inhibition, hits give high values
Procedure, shortened: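 Yeast screen: mutant strain plus compound, growth scored against vehicle control wells.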

[14] = NCI Yeast Anticancer Drug Screen. Data for the sgs1 strain (AID 173);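 note: 0% = growth of vehicle-only control cultures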; settings: S. cerevisiae sgs1 mutant, hits give high values
Procedure, shortened: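 Inhibition of yeast growth served as the measure. The mutant strain was treated with each compound, and growth was normalised to cultures receiving vehicle alone.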

[15] = NCI Yeast Anticancer Drug Screen. Data for the mlh1 rad18 strain (AID 175); settings: S. cerevisiae mlh1 rad18 strain growth inhibition, hits give high values
Procedure, shortened: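 Compound-treated yeast growth, normalised to vehicle controls. Strain bears defined DNA repair mutations.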

[16] = NCI Yeast Anticancer Drug Screen. Data for the rad18 strain (AID 177); settings: S. cerevisiae rad18 mutant growth inhibition, hits give high values
Procedure, shortened: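 Inhibition values reflect reduced yeast growth compared with vehicle-treated controls, using a strain engineered with a DNA damage repair defect.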

[17] = at 5.0 µM (retest, dose inferred, filed as 0.5)
[18] = at 50.0 µM (retest, dose inferred, filed as 5.0)

Measured: growth inhibition

CC[C@@]1(O)C(=O)OCc2c1cc1n(c2=O)Cc2cc3c(CN(C)C)c(O)ccc3nc2-1
inactive: [1]; at 1.2 µM 5% | [1]; at 3.7 µM 13% | [1]; at 11.0 µM 41% | [1]; at 33.0 µM 68% | [2]; at 1.2 µM -1% | [2]; at 3.7 µM -1% | [2]; at 11.0 µM -2% | [2]; at 33.0 µM -2% | [2]; at 100.0 µM -6% | [3]; at 1.2 µM 30% | [3]; at 3.7 µM 29% | [3]; at 11.0 µM 22% | [3]; at 33.0 µM 23% | [3]; at 100.0 µM 30% | [4]; at 1.2 µM 11% | [4]; at 3.7 µM 2% | [4]; at 11.0 µM 3% | [4]; at 33.0 µM 11% | [4]; at 100.0 µM 18% | [5]; at 1.2 µM 6% | [5]; at 3.7 µM 18% | [5]; [17] 21% | [5]; at 11.0 µM 40% | [6]; at 1.2 µM -2% | [6]; at 3.7 µM -2% | [6]; [17] -3% | [6]; at 11.0 µM -1% | [6]; at 33.0 µM 2% | [6]; [18] -1% | [6]; at 50.0 µM 12.4% | [6]; at 100.0 µM 10% | [7]; at 1.2 µM -1% | [7]; at 3.7 µM -4% | [7]; at 11.0 µM -2% | [7]; at 33.0 µM -6% | [7]; at 100.0 µM -4% | [8]; [17] -3% | [8]; [18] -3% | [8]; at 50.0 µM 4.5% | [9]; at 1.2 µM -2% | [9]; at 3.7 µM -4% | [9]; at 11.0 µM -6% | [9]; at 33.0 µM -13% | [9]; at 100.0 µM -1% | [10]; [17] -3% | [10]; [18] -12% | [10]; at 50.0 µM -5.5% | [11]; at 1.2 µM 0% | [11]; at 3.7 µM -1% | [11]; [17] -3% | [11]; at 11.0 µM -3% | [11]; at 33.0 µM -14% | [11]; [18] -10% | [11]; at 50.0 µM -14.6% | [11]; at 100.0 µM -11% | [12]; at 1.2 µM -1% | [12]; at 3.7 µM 7% | [12]; at 11.0 µM -3% | [12]; at 33.0 µM -2% | [12]; at 100.0 µM -12% | [13]; at 1.2 µM 0% | [13]; at 3.7 µM -4% | [13]; at 11.0 µM -3% | [13]; at 33.0 µM 0% | [13]; at 100.0 µM 0% | [14]; at 1.2 µM -3% | [14]; at 3.7 µM 0% | [14]; at 11.0 µM 0% | [14]; at 33.0 µM 6% | [14]; at 100.0 µM 5% | [15]; [17] 0% | [15]; [18] 3% | [15]; at 50.0 µM 12.2% | [16]; at 1.2 µM 28% | [16]; at 3.7 µM 23% | [16]; at 11.0 µM 28% | [16]; at 33.0 µM 16% | [16]; at 100.0 µM 9%
active: [1]; at 100.0 µM 87% | [5]; at 33.0 µM 79% | [5]; [18] 85% | [5]; at 50.0 µM 80.7% | [5]; at 100.0 µM 92%

CC(C)c1cc(C(C)C)c(O)c(C([O-])[O-])c1.CC(C)c1cc(C(C)C)c(O)c(C([O-])[O-])c1.CC(C)c1cc(C(C)C)c(O)c(C([OH2+])[OH2+])c1.CC(C)c1cc(C(C)C)c(O)c(C([OH2+])[OH2+])c1.[Cu+2].[Cu+2].[OH3+].[OH3+]
active: [1]; at 100.0 µM 92% | [4]; at 100.0 µM 91% | [5]; at 100.0 µM 94%
inactive: [1]; at 1.2 µM 5% | [1]; at 3.7 µM 12% | [1]; at 11.0 µM 26% | [1]; at 33.0 µM 61% | [2]; at 1.2 µM -2% | [2]; at 3.7 µM 4% | [2]; at 11.0 µM 20% | [2]; at 33.0 µM 35% | [2]; at 100.0 µM 67% | [3]; at 1.2 µM 1% | [3]; at 3.7 µM 0% | [3]; at 11.0 µM 4% | [3]; at 33.0 µM 11% | [3]; at 100.0 µM 21% | [4]; at 1.2 µM -2% | [4]; at 3.7 µM 6% | [4]; at 11.0 µM 18% | [4]; at 33.0 µM 56% | [5]; at 1.2 µM 5% | [5]; at 3.7 µM 8% | [5]; [17] 5% | [5]; at 11.0 µM 21% | [5]; at 33.0 µM 65% | [5]; [18] 31% | [5]; at 50.0 µM 39.8% | [6]; at 1.2 µM 7% | [6]; at 3.7 µM 18%
